# Shown are actives, neighbours in structure and some others; about 2.4% of the full set was active somewhere.
# HSF1 activator: increases HSF-1 driven luciferase reporter signal; NIH3T3-HGL HSF-1 luciferase reporter, MG132, 8 h; 100% = twice DMSO control signal; 300,000 compounds, 1.7% hits; AID 504408; activation, % at 9 µM;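 active = mean replicate activation of at least 50% with a set share of replicates each reaching 50%; inconclusive = only one of those two conditions met; inactive = mean below 50% and too few replicates reaching it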;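 also: 0% = median of the neutral control wells and 100% = twice that signal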
# NOD2-RIPK2 inh: NOD2-RIPK2 protein interaction inhibition; CHO BLA complementation NOD2-RIPK2, CCF4 ratio; inhibition, % at 4.98 µM; 360,000 compounds, 0.38% hits; in the data active = inhibition above about 21%;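 also: 0% = vehicle only and 100% = reference blocker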
# TLR9-MyD88 block: TLR9-MyD88 interaction inhibition. Q9NR96+Q99836. CHO BLA complementation TLR9-MyD88, CCF4 FRET ratio. inhibition, % at 4.98 µM. 340,000 compounds, 0.21% hits;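 active = inhibition above the mean over all tested compounds plus 3 SD, cut at about 21% in these data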;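 also: 0% = DMSO only wells and 100% = clavulanate BLA inhibitor control wells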
# HSF1 inhib: HSF1 inhibition. NIH3T3-HGL HSE-luciferase, MG132-induced, luminescence 8 h; hits give low values. activity change, negative = inhibition, % at 7.5 µM (by protocol). 300,000 compounds, 0.77% hits;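 active = more than half of replicate wells show activity change below -50%, luminescence cut by over half; inconclusive = some wells, but at most half, below -50%; inactive = no replicate well below -50%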;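 also: luciferase reports HSF-1 transcriptional activity via heat shock element; 0% = median of DMSO wells and -100% = zero luminescence signal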
# TLR4 MyD88 comp: inhibitors of human TLR4-MyD88 binding; HeLa CL3-4 TLR4/MyD88 BLA complementation, FRET ratio; inhibition, % at 8.4 µM; 200,000 compounds, 0.18% hits; in the data active = inhibition above about 25%;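 also: 0% = vehicle and 100% = reference inhibitor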
# * marks the source's active call; other numbers are inactive results; u = inconclusive; x = no result given.
SMILES,HSF1 activator,NOD2-RIPK2 inh,TLR9-MyD88 block,HSF1 inhib,TLR4 MyD88 comp
O=C(c1ccco1)c1nnn(Cc2ccccc2)c1-c1ccccc1,64*,5,12,39,-7
C/C(CC(=O)Nc1cccc(Cl)c1Cl)=N\NC(=O)C(=O)N1CCCC1,23,-2,1,12,x
Cc1cc2cc(CCNC(=O)C(=O)c3c[nH]c4ccccc34)c(=O)[nH]c2cc1C,-65,2,-1,-63*,8
O=C(Nc1ccc2c3c(cccc13)CC2)c1ccc(Br)o1,75*,-2,-2,43,2
Cc1ccc(C(=O)Cn2nnc3ccccc32)cc1,67*,2,-7,26,-11
C/C=C/c1ccc(OCC(=O)Nc2cc(OC)c(OC)c(OC)c2)c(OC)c1,-60,-12,-3,-52*,8
COP(=O)(OC)c1nc(-c2cccc3ccccc23)oc1NCc1ccccc1,87*,4,-6,25,-1
CCOC(=O)C1=CCN(Cc2ccccc2)CC1,10,-2,9,-3,x
COC(=O)c1c(-c2ccc(OC)cc2)sc2cc3c(cc12)OCO3,x,-13,-15,x,x
Cc1cc(C)nc(SCc2cn3cc(Cl)ccc3n2)n1,64*,1,-2,42,-3
O=C(Cc1ccc(Cl)cc1)Nc1ccccc1Sc1ccccc1,20,-3,-2,7,11
CCC(CO)n1c(SCc2cc([N+](=O)[O-])cc3c2OCOC3)nc2ccccc2c1=O (centres undefined),56*,5,-12,33,-9
O=C1CCC[C@@H]2C=C[C@H](c3ccc(Br)cc3)[C@H]3CCN1[C@@H]32,x,0,x,x,x
Cc1cc(C)cc(N(CC(=O)Nc2ccc(Br)cc2)S(=O)(=O)c2c(C)[nH]c(=O)[nH]c2=O)c1,-71,-3,4,-63*,x
CNCCCOc1ccc2c(c1)CCC2,1,2,1,5,7
Cc1ccc(C(=O)Cn2cnc3ccccc3c2=O)cc1C,41,1,-6,22,7
CCCCOc1ccc(N2CC(C(=O)NCCc3ccc(OC)c(OC)c3)CC2=O)cc1 (centres undefined),-87,-16,4,-82*,5
NC(=O)c1ccsc1NC(=O)COc1ccccc1,69*,-2,2,37,-3
CSc1ncc(Cl)c(C(=O)Nc2ccccc2C)n1,-9,-10,-1,-1,x
Cc1nc(Nc2nc(CSc3ccc(Cl)cc3)cc(=O)[nH]2)nc2ccccc12,61*,-8,-4,17,5
O=C(NCCCN1CCCC1=O)C(=O)NCC1OCCCN1S(=O)(=O)c1cc(F)ccc1F (centres undefined),-8,-1,1,-2,x
Nc1nnnn1/N=C/C(Br)=C/c1ccccc1,252*,21,-2,188,11
Cc1cc(C)n2nc(SCC(=O)N3CCN(c4ccccc4)CC3)nc2n1,x,-12,3,x,x
Cn1cc(C(=O)Nc2ccc(Cl)cc2)c(C(F)(F)F)n1,-6,-8,1,3,3
CC1CCN(c2nc(N(C)c3ccccc3)nc(N)c2[N+](=O)[O-])CC1,67*,-12,7,27,x
SMILES,HSF1 activator,NOD2-RIPK2 inh,TLR9-MyD88 block,HSF1 inhib,TLR4 MyD88 comp
CN(Cc1ccccc1)C(=O)C(=O)c1c[nH]c2ccccc12,x,-3,2,x,x
O=C(O)c1cccc(N/N=C/c2cccs2)c1,-62,-11,-6,-58*,1
O=[N+]([O-])c1ccc(NN=Cc2cccc(O)c2)nc1,x,16,7,x,x
Cc1ccc(S(=O)(=O)N2CCN(S(C)(=O)=O)C2)cc1,-70,-14,-6,-63*,-2
COc1ccccc1CN(C)C(=O)c1ccc(S(=O)(=O)NCc2ccco2)cc1,x,7,-11,x,x
O=C(Nc1ccc2ccccc2n1)c1ccccc1Cl,61*,8,-2,28,x
O=C(Nc1ccc(N2CCN(C(=O)c3ccccc3)CC2)cc1)c1ccc([N+](=O)[O-])o1,111*,14,2,89,-4
Cc1ccc(Nc2nc(NCCCN3CCOCC3)nc(N)c2[N+](=O)[O-])cc1,69*,-6,-5,41,1
CCN1CCN(c2nc(N(C)c3ccccc3)nc(N)c2[N+](=O)[O-])CC1,3,-15,-2,-3,x
Cc1onc(-c2ccccc2)c1NC(=O)OC(C)c1cccnc1 (centres undefined),x,1,3,x,x
NC(Cc1c[nH]c2ccccc12)C(=O)NCc1ccccc1 (centres undefined),-6,1,-14,-19,x
OC(CNCc1ccco1)Cn1c2ccc(Br)cc2c2cc(Br)ccc21 (centres undefined),61*,11,-3,23,-5
CCOc1ccc(C(=O)NCC(=O)OCC(=O)N(C)CC(=O)Nc2ccccc2CC)cc1OCC,x,-16,-8,x,x
O=C(CN1CSCC1=O)N1CCN(S(=O)(=O)c2cc(C(F)(F)F)ccc2Cl)CC1,x,4,2,x,x
CCOC(=O)Cn1nnnc1CN(Cc1cccs1)Cc1cc2cc(C)ccc2[nH]c1=O,9,-3,-9,9,2
S=C(c1ccc(-c2ccc(Br)cc2)o1)N1CCOCC1,44,5,x,24,x
Cc1ccc(-c2cn(-c3ccccc3)c(=S)[nH]2)cc1C,-69,4,11,-61*,x
COc1ccc(-c2cc3ncnc(Cl)c3s2)cc1,44,-2,-1,26,x
COc1ccc(C(=O)N=c2sc3c(C)ccc(OC)c3n2C)cc1OC,62*,0,4,42,x
COc1cc(/C=C/c2nc3ccccc3s2)cc(OC)c1O,32,9,15,0,11
CC(C)CC(NC(=O)CCC(=O)OCC(=O)[C@@]1(O)CCC2[C@@H]3CCC4=CC(=O)C=C[C@]4(C)C3[C@@H](O)C[C@@]21C)C(=O)O (some centres undefined),-56,-8,-16,-53*,x
Cc1ccc(NC2CCCN(C(=O)CCN3CCCCO3)C2)cc1C (centres undefined),8,2,-7,0,x
COc1ccccc1C(=O)COC(=O)c1ccc(-n2cnnn2)cc1,16,2,-6,2,x
Cc1ccc(C(=O)Nc2cc3c(cc2Cl)OCCCO3)cc1,29,-11,-4,13,8
Nc1c2c(=O)[nH]c(O)cc2nn1-c1ccccc1,x,-3,4,x,x
CCN(CC)S(=O)(=O)c1ccc(NC(=O)CCN2C(=O)C3CC=CCC3C2=O)cc1 (centres undefined),x,2,-11,x,x
COc1ccc2occ(C(=O)c3cccs3)c2c1,78*,1,7,36,5
CCOc1ccccc1CN1CCNC(=O)C1CC(=O)NCc1nccn1CC (centres undefined),67*,5,-6,20,x
CCn1c(SCc2ccccc2Cl)nc2ccccc21,42,-5,-3,33,-4
O=C(NCCCO)/C(=C/c1ccc(-c2cccc([N+](=O)[O-])c2)o1)NC(=O)c1ccccc1,8,7,6,0,-5

# Bioassay records (PubChem BioAssay)
